Screening data from PubChem BioAssay.
The list is not random: actives were taken first. Their share in the collection is about 2.8%.
TRPM1 prom inh: inhibitors of MITF-dependent TRPM1 promoter reporter, primary screen, cell-based, SK-MEL-5, single point, luciferase | SK-MEL-5 TRPM1 promoter luciferase, 24 h | inhibition, % at 12.5 µM | actives 0.83% (n = 330,000) | AID 488899, 2010;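 active = mean inhibition across replicates of 60% or more, whatever share of single replicates reaches that level; inconclusive = some that reach 60%, reason not given; inactive = mean inhibition across replicates below 60%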
CF NFkB block: inhibitors of PAF-induced NF-kB signaling, primary screen, cell-based, GFP fluorescence, uHTS. KKLEB NF-kB-GFP reporter, GFP fluorescence overnight. inhibition, % at 5 µM. actives 0.86% (n = 360,000);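 active = at least 50% inhibition at 5 µM, scaled per plate between neutral and stimulator controls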;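 also: PAF is a Pseudomonas aeruginosa culture filtrate used as stimulus; plate controls were PAF-stimulated DMSO wells for no effect and unstimulated DMSO wells for full effect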
Peg3 prom inh: Peg3 promoter-driven luciferase inhibitors, primary screen, cell-based, HeLa, luciferase luminescence; AID 588405, 2011; inhibition, % at 20 µM; actives 1.7% (n = 360,000); HeLa PEG-Prom luciferase reporter, overnight;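 active = inhibition of at least 50% at 20 µM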
KKLEB tox: cytotoxicity in KKLEB CF airway cells, primary screen, cytotoxicity control for CF NF-kB inhibitor project, cell-based, uHTS, fluorescence assay plates; KKLEB CF airway cells viability, ATPlite luminescence, overnight; stronger effect = lower value; cells stimulated with P. aeruginosa culture filtrate; activity change (cytotoxicity), % at 5 µM; actives 0.36% (n = 360,000); AID 602141, 2011;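 active = corrected activity change at or below -50% at 5 µM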
HIF-2a inh: HIF-2a reporter inhibitors, primary screen, luminescence, 786-0 RCC cells | 786-0 RCC cells HIF-2a reporter, luciferase luminescence, overnight | actives 0.72% (n = 360,000) | inhibition, % at 18.8 µM;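 active = inhibition of the luminescence signal of 40% or more relative to plate controls, in a single-dose primary screen at 18.75 µM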
Shn3 3UTR inh: reduction of Shn3 3'UTR firefly luciferase signal, primary screen, Schnurri-3 inhibitor project, cell-based, Clone20 osteoblasts, set 2; Clone20 osteoblast Shn3 3'UTR firefly luciferase, 24 h; actives 0.52% (n = 360,000); inhibition, % at 12.5 µM;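 active = mean inhibition of at least 75% with every replicate also reaching 75%; inconclusive = mean inhibition at least 75% but some replicate below; inactive = mean inhibition below 75%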;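 also: 0% = median of neutral control wells and 100% = pilot-screen positive control compound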
CF NFkB inh conf: inhibitors of PAF-induced NF-kB signaling, retest, confirmation, cell-based, GFP fluorescence, single concentration; shares compounds with CF NFkB block; KKLEB CF airway cells, overnight; inhibition, % at 5 µM; actives 64% (n = 1,300); AID 602472, 2012; in the data active = inhibition above about 40%;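 also: stimulus PAF is a Pseudomonas aeruginosa filtrate and not platelet activating factor; plate controls were DMSO wells with stimulus for no effect and unstimulated DMSO wells for full effect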
* marks the source's active call; other numbers are inactive results; ? = inconclusive; / = no result shown.

SMILES | TRPM1 prom inh | CF NFkB block | Peg3 prom inh | KKLEB tox | HIF-2a inh | Shn3 3UTR inh | CF NFkB inh conf
COc1ccc(/C=N/NC(=O)c2[nH]c3ccc(Br)cc3c2-c2ccccc2)cc1 | 68* | 81* | -10 | -33 | 26 | -18 | 81*
ON=C1c2ccccc2-c2ccccc21 | -3 | 62* | -77 | 4 | -12 | -7 | 53*
O=C1C(=Cc2ccccc2[N+](=O)[O-])Cc2ccccc21 | / | 89* | 100* | -48 | 31 | 1 | 85*
COc1ccc(Cl)cc1-c1nc(-c2ccc(NC(=O)c3ccncc3)cc2)no1 | -10 | -28 | -2 | 2 | -8 | 14 | /
COc1ccc(OC)c(N(CC(=O)NCC2CCCO2)S(=O)(=O)c2ccccc2)c1 (stereo not drawn) | 11 | 6 | 1 | 1 | 17 | -4 | /
CCOc1ccc(C(C(=O)NCC2CCCO2)N(Cc2cccs2)C(=O)c2snc(C(N)=O)c2N)cc1 (stereo not drawn) | 8 | 72* | 48 | -30 | 5 | 20 | 72*
CC(=O)n1cc(CO)c2ccccc21 | 11 | -6 | -8 | 4 | 19 | -3 | /
CCc1ccc([C@@H]2CC(=O)[C@@H]3CN(S(=O)(=O)c4ccccc4C)[C@H](c4ccc(Cl)cc4)C[C@@H]3N2S(=O)(=O)c2ccc(C)cc2)cc1 | / | 51* | 5 | -10 | 3 | 70 | 38
CC(C)CC1NC(=S)N(Cc2ccccc2)C1=O (stereo not drawn) | 5 | 58* | 99* | -17 | -11 | 9 | 10
N#Cc1cccc(NC(=O)c2cc(C3CCCCN3C(=O)c3cccs3)on2)c1 (stereo not drawn) | / | -1 | 1 | -2 | 1 | -3 | /
O=C(Cn1cc2c(n1)CCCCC2)Nc1ccccc1Br | -13 | 3 | -44 | -9 | -60 | 0 | /
CCN1CCN(Cc2ccc(NC(=O)c3ccc(C)c(NC(=O)c4ccc5n[nH]nc5c4)c3)cc2C(F)(F)F)CC1 | 29 | 55* | -10 | -11 | 15 | -12 | 69*
Cc1cccc(-c2ncc(CN3CCCC(CO)(Cc4ccccc4C)C3)cn2)c1 (stereo not drawn) | -22 | 7 | -17 | 6 | -16 | 8 | /
CN(C)CCCN(C(=O)CCSc1ccccc1)c1nc2cc3c(cc2s1)OCO3 | 35 | 56* | 91* | -15 | -5 | -21 | 49*
CCN(c1ccc(OC)cc1)c1ncnc2nc[nH]c12 | -9 | 66* | 13 | 3 | 18 | 20 | 86*
CC(NC(=O)Cc1ccsc1)c1ccc(Cl)cc1Cl (stereo not drawn) | 7 | 2 | -11 | 11 | -6 | 13 | /
COC(=O)c1ccc(C(=O)NC(=S)Nc2nc3c(s2)CCCC3)cc1 | -5 | 5 | -193 | 4 | -61 | -52 | /
O=c1c(Br)c(N2CCCC2)cnn1-c1ccccc1 | -18 | -9 | -268 | 4 | -172 | -61 | /
CCOc1cc2c(cc1O)C(=NOC)CC1C2CCC2(C)C(O)CCC12 (stereo not drawn) | 33 | 52* | -3 | -17 | 14 | 20 | 76*
COc1ccc2[nH]c3c(c2c1)CCNC3=O | 19 | 52* | 0 | -6 | -20 | 12 | 83*
CCCc1nc(Cl)c(C#N)c2c1CCCC2 | -13 | 68* | -6 | -12 | 18 | 9 | 76*
COc1ccc(-n2nc(C(=O)NCC(=O)NCCCN3CCOCC3)c3ccccc3c2=O)cc1 | -2 | 61* | 15 | 12 | 15 | 2 | 15
Cn1c(=O)c2sccc2n(Cc2cccc(Br)c2)c1=O | 4 | 15 | -235 | -17 | 10 | 34 | /
Nc1nc(N)nc(-c2cc([N+](=O)[O-])ccc2O)n1 | 10 | 61* | 60* | -21 | -28 | -24 | 73*
CCC(CO)Oc1cc(NCc2ccc(Cl)cc2Cl)c2ncn(C(C)C)c2c1 (stereo not drawn) | 7 | 60* | 14 | -2 | 20 | 2 | 45*
SMILES | TRPM1 prom inh | CF NFkB block | Peg3 prom inh | KKLEB tox | HIF-2a inh | Shn3 3UTR inh | CF NFkB inh conf
CCOC(=O)N1CCC(NC(=O)c2ccc3c(c2)N=C(C)c2c(C)ccc(C)c2S3)CC1 | 59 | 57* | 21 | -18 | 24 | 31 | 58*
Cc1nc2c(-c3ccc(F)cc3)c(C)nn2c(C)c1CCC(=O)Nc1ccccc1F | -4 | 5 | 17 | -1 | 9 | 18 | /
Cc1ccc(S(=O)(=O)ON2C(=O)c3cccc4cccc(c34)C2=O)cc1 | 12 | -11 | 13 | 4 | -1 | -17 | /
CCCNc1nc2c(c(=O)n(C)c(=O)n2C)n1CCc1ccccc1 | 2 | 17 | 20 | -19 | 5 | 57 | /
c1csc(CNc2ncnc3ccc(-c4ccoc4)cc23)c1 | -7 | 77* | -11 | -7 | 4 | 8 | 92*
CCCS(=O)(=O)NC(=O)C1(C)CCN(C(=O)c2cc(F)cc(F)c2)C1 (stereo not drawn) | / | -4 | 5 | 4 | 5 | 0 | /
OC(c1ccc(CN2CCCCC2)cc1)c1ncc(-c2ccccc2)[nH]1 (stereo not drawn) | / | 4 | -1 | -2 | -1 | 4 | /
O=C(O)C1(c2ccccc2)CCN(S(=O)(=O)c2ccc(Br)cc2)CC1 | 11 | 1 | -130 | -4 | 8 | 17 | /
CCCCCC(C)NC(=O)c1cc(S(=O)(=O)N2CCCCC2)ccc1N1CCOCC1 (stereo not drawn) | 6 | 14 | 8 | -5 | 8 | 12 | /
Cc1nc2c(=O)n(C)c(=O)n(C)c2nc1Cl | 43 | 75* | 108* | 9 | 39 | 97* | -12
C/C(=N/NC(=O)c1cc(-c2cccc([N+](=O)[O-])c2)n[nH]1)c1cccc(O)c1 | 0 | 57* | 12 | -12 | 14 | -11 | 37
Cc1onc(-c2ccccc2Cl)c1C(=O)Oc1cc(N)n(S(=O)(=O)c2ccc(F)cc2)n1 | 4 | 62* | 21 | -21 | 23 | 9 | 28
COc1ccc(NC(=O)c2cc3c(-c4ccc(OC)c(OC)c4)nn(C)c3s2)cc1OC | 22 | 87* | -69 | -21 | -2 | 4 | 62*
O=C(O)c1cccc2c1C(=O)c1ccccc1-2 | 17 | 5 | 3 | -2 | 19 | -3 | /
CCc1nc(Cl)c(C#N)c2c1CSC(C)(C)C2 | -7 | 58* | 4 | -21 | 22 | 7 | 42*
Cc1ccc(C2C(C(=O)c3cccs3)=C(O)C(=O)N2c2nnc(C)s2)cc1 (stereo not drawn) | -25 | 1 | -184 | -22 | -214 | -19 | /
Cc1ccc(NC(=O)Nc2cccc([N+](=O)[O-])c2)cc1F | -32 | 65* | -183 | -48 | -241 | 27 | 52*
